Data published in the supplement of paper PMC10849652.
Targets with a hit are over-represented here; the source holds about 8,800 in all. About 0.5% of all pairs of compound and target were hits. Values without a mark were called inactive.

Key:
Assay in all cases: log2 fold change, soluble protein after heating vs DMSO (PISA); higher = thermal stabilisation; K562 lysate, 10 uM; active = over 0.2 and 3.5 SD of the protein, either way, in both replicates (recomputed)
nilotinib = compound: Cc1cn(-c2cc(NC(=O)c3ccc(C)c(Nc4nccc(-c5cccnc5)n4)c3)cc(C(F)(F)F)c2)cn1 [nilotinib]
In short: (§1)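 K562 pellets were dounce-homogenised in PBS pH 7.4 containing 1 mM MgCl2, and the crude extract, at 1 mg/mL protein, was exposed to 10 μM compound for 30 min. Aliquots were heated for 3 min across 48°C-58°C, pooled, brought to 0.5% NP-40 at 4°C and spun at 21,000xg for 90 min, with the supernatant taken as soluble protein. TMTpro 16plex LC-MS/MS with equalised channel sums quantified that protein. Values are log-two fold changes in thermal stability relative to solvent controls, taken from duplicates.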

[1] = compound: Cc1nc(Nc2n[nH]c3c2CN(C(=O)N[C@H](CN(C)C)c2ccccc2)C3(C)C)c2sccc2n1
In short: as §1

dasatinib = compound: Cc1nc(Nc2ncc(C(=O)Nc3c(C)cccc3Cl)s2)cc(N2CCN(CCO)CC2)n1 [dasatinib]
In short: as §1

[2] = compound: Cc1ncc(-c2ccnc(Nc3ccc(S(C)(=O)=O)cc3)n2)n1C(C)C
In short: as §1

[3] = compound: Cn1cc(-c2ccc3c(c2)CCN3C(=O)Cc2cccc(C(F)(F)F)c2)c2c(N)ncnc21
In short: as §1

quisinostat = compound: Cn1cc(CNCC2CCN(c3ncc(C(=O)NO)cn3)CC2)c2ccccc21 [quisinostat]
In short: as §1

tipifarnib = compound: Cn1cncc1[C@@](N)(c1ccc(Cl)cc1)c1ccc2c(c1)c(-c1cccc(Cl)c1)cc(=O)n2C [tipifarnib]
In short: as §1

[4] = compound: NC(=O)Nc1cc(-c2cccc(F)c2)sc1C(=O)N[C@H]1CCCNC1
In short: as §1

[5] = compound: NC(=O)c1cnc(N[C@@H]2CCCC[C@@H]2N)nc1Nc1cccc(-n2nccn2)c1
In short: as §1

[6] = compound: NC1(c2ccc(-c3nc4ccn5c(=O)[nH]nc5c4cc3-c3ccccc3)cc2)CCC1
In short: as §1

[7] = compound: NCC(=O)Nc1ccc(-n2nc(C(F)(F)F)cc2-c2ccc3c(ccc4ccccc43)c2)cc1
In short: as §1

vorinostat = compound: O=C(CCCCCCC(=O)Nc1ccccc1)NO [vorinostat]
In short: as §1

silmitasertib = compound: O=C(O)c1ccc2c(c1)nc(Nc1cccc(Cl)c1)c1ccncc12 [silmitasertib]
In short: as §1

[8] = compound: O=C1NC(=O)C(c2cnc3ccccn23)=C1c1cn2c3c(cc(F)cc13)CN(C(=O)N1CCCCC1)CC2
In short: as §1

entospletinib = compound: c1cn2cc(-c3ccc4cn[nH]c4c3)nc(Nc3ccc(N4CCOCC4)cc3)c2n1 [entospletinib]
In short: as §1

UniProt Q8NDD1, sequence (Q8NDD1 whole entry, looked up): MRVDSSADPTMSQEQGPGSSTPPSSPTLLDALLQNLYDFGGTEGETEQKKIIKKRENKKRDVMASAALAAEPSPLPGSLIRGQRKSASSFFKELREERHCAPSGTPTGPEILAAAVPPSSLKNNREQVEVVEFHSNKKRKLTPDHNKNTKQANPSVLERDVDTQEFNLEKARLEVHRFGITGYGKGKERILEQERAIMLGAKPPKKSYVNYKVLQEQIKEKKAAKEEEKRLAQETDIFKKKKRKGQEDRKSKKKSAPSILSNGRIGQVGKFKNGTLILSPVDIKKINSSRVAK
UniProt Q00537, sequence (Q00537 whole entry, looked up): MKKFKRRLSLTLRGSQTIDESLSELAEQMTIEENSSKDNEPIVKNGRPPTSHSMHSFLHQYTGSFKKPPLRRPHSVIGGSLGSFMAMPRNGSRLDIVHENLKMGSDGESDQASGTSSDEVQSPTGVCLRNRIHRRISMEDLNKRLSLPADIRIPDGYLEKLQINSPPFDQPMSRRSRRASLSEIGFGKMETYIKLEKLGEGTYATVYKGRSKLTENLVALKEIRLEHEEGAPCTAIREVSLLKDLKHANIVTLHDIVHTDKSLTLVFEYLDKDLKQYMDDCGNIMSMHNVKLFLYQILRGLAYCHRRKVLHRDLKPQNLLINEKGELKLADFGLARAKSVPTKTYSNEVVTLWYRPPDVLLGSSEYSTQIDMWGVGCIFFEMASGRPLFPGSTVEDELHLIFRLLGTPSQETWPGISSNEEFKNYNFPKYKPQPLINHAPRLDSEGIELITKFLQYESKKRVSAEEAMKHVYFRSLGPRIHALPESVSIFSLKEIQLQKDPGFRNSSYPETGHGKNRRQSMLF
UniProt O60508, sequence (O60508 whole entry, looked up): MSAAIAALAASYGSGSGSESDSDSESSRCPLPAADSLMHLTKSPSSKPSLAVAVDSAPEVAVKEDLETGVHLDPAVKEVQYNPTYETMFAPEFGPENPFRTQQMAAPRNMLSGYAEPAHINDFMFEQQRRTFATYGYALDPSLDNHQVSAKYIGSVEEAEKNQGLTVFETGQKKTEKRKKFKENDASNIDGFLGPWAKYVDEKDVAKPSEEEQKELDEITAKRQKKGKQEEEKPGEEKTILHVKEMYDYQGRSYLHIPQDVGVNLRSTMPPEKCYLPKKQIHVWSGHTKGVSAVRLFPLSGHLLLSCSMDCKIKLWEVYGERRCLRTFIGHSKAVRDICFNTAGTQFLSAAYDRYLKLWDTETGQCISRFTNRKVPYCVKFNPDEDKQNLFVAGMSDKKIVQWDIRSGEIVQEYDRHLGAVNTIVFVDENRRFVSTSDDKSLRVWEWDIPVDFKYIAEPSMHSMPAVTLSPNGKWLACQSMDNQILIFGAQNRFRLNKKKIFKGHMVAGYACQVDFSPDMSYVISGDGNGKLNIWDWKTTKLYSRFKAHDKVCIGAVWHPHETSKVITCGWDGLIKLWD
UniProt Q5VT25, sequence (Q5VT25 whole entry, looked up): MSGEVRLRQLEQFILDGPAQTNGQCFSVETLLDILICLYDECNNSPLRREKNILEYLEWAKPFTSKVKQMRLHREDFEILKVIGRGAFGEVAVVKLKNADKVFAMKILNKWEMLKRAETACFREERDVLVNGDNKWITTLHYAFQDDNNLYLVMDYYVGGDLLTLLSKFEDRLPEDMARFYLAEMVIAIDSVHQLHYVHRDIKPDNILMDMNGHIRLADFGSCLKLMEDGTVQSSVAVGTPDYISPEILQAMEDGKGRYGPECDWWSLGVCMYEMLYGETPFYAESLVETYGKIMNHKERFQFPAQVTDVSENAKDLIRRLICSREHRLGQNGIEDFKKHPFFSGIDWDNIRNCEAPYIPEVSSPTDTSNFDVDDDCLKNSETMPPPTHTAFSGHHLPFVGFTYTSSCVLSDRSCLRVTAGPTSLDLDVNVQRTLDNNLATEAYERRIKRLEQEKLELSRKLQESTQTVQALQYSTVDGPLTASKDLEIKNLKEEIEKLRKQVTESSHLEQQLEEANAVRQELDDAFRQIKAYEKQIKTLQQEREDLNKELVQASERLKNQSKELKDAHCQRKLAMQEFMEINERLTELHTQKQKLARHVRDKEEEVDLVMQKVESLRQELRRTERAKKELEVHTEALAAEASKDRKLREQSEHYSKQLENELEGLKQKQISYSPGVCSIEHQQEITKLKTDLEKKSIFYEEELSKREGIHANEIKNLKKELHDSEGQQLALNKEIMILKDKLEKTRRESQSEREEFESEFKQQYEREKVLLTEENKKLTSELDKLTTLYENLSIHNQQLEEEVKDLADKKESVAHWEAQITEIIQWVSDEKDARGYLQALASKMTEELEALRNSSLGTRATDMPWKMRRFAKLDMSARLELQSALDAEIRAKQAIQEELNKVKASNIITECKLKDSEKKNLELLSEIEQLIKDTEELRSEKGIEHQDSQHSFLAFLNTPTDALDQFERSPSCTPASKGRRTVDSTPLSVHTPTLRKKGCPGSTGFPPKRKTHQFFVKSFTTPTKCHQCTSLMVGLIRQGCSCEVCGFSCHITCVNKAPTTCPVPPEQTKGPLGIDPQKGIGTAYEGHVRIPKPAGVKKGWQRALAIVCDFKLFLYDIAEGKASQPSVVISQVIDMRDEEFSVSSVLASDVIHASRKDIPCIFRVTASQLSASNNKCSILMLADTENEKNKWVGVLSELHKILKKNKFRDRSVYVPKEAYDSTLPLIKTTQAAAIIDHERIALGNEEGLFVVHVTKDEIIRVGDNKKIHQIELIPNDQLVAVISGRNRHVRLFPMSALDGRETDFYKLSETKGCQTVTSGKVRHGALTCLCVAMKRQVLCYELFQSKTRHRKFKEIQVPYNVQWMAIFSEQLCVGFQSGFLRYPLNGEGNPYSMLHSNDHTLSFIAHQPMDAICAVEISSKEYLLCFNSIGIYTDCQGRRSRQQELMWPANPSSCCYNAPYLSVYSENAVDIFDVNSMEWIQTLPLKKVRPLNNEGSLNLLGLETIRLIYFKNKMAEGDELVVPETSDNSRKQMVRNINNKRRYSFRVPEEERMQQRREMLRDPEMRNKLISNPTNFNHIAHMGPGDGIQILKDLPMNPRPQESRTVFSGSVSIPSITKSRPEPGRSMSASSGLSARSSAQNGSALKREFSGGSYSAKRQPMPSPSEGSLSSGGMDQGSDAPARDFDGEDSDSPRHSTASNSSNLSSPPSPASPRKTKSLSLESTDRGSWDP
UniProt Q96B23, sequence (Q96B23 whole entry, looked up): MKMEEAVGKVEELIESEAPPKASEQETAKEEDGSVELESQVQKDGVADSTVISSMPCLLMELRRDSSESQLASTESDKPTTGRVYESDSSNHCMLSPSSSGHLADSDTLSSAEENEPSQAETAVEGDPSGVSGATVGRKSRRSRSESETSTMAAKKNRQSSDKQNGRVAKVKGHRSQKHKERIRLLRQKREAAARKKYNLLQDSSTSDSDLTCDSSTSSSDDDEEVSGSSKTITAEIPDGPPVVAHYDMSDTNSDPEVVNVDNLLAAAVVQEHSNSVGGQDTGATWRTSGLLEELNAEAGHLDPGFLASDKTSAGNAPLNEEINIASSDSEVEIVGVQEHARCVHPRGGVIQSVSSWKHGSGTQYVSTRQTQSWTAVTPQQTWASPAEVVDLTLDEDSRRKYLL
UniProt P30304, sequence (P30304 whole entry, looked up): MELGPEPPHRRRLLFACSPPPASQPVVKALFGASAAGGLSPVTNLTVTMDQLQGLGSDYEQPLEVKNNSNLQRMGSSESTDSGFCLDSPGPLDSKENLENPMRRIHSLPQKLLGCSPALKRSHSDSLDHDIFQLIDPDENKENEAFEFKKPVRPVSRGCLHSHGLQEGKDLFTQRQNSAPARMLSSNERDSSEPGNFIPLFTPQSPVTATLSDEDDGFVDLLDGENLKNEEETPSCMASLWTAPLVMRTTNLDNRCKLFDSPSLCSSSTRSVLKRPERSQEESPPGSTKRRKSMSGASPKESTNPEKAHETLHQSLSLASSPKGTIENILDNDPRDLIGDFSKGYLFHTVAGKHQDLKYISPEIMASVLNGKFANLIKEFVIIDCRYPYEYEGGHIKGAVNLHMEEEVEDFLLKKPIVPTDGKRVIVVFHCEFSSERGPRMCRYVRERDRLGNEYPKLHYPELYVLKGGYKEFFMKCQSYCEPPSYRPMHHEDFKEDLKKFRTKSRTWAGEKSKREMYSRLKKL
UniProt O75143, sequence (O75143 whole entry, looked up): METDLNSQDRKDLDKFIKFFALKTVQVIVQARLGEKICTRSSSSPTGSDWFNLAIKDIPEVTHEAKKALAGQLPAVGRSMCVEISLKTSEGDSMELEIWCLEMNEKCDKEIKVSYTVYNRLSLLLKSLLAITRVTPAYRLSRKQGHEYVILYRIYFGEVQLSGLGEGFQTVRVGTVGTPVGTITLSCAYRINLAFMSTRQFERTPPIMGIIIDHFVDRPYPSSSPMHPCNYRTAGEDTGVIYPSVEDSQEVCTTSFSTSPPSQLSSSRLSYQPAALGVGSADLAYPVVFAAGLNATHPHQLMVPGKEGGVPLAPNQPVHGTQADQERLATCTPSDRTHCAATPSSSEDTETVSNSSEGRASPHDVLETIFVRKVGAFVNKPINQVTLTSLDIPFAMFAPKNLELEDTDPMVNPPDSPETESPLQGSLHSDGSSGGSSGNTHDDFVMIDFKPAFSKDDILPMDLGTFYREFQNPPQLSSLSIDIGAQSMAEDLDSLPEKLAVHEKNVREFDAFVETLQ
UniProt A8MTT3, sequence (A8MTT3 whole entry, looked up): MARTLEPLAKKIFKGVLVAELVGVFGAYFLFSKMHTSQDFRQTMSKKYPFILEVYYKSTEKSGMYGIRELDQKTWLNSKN
UniProt Q12983, sequence (Q12983 whole entry, looked up): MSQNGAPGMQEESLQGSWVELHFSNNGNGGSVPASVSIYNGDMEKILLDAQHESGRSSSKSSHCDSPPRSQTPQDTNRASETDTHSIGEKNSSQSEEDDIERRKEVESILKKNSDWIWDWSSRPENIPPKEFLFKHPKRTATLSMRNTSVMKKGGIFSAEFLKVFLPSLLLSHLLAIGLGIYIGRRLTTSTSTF

| Target | log2 fold change (nilotinib) | log2 fold change [1] | log2 fold change (dasatinib) | log2 fold change [2] | log2 fold change [3] | log2 fold change (quisinostat) | log2 fold change (tipifarnib) | log2 fold change [4] | log2 fold change [5] | log2 fold change [6] | log2 fold change [7] | log2 fold change (vorinostat) | log2 fold change (silmitasertib) | log2 fold change [8] | log2 fold change (entospletinib) |
| --- | --- | --- | --- | --- | --- | --- | --- | --- | --- | --- | --- | --- | --- | --- | --- |
| CHD4 isoform 2 (UniProt Q14839) | 0.006 | 0.008 | -0.011 | -0.006 | 0.015 | -0.038 | -0.008 | 0.031 | 0.01 | 0.001 | 0.023 | -0.284 (active) | -0.006 | 0.015 | -0.01 |
| CEP57L1 (UniProt Q8IYX8) | 0.246 | -0.129 | 0 | -0.014 | 0.34 | -0.101 | -0.015 | 0.041 |  | 0.031 |  | -0.23 | 0.133 | -0.044 | -0.029 |
| CDC25A (UniProt P30304) | 0.013 | -0.01 | -0.035 | -0.021 | 0.024 | 0.006 | 0.011 | 0.017 | 0.016 | 0.025 |  | -1.01 (active) | 0.084 | -0.172 |  |
| CCND3 (UniProt P30281) | -0.061 | -0.015 | -0.08 | 0.042 | 0.137 | -0.05 | -0.062 | -0.003 |  | -0.057 |  | -0.051 | 0.017 | 0.086 | 0.062 |
| BCR (UniProt P11274) | 0.108 | 0.021 | 0.043 | -0.017 | -0.018 | -0.044 | -0.015 |  | 0.028 | 0.016 | 0.012 | -0.267 (active) | 0.005 | 0.001 | -0.009 |
| CDC40 (UniProt O60508) | -0.015 | -0.026 | -0.005 | 0.039 | 0.058 | -0.138 | 0.046 | 0.02 | 0.063 | 0.097 | 0.029 | 0.08 | 0.015 | 0.005 | 0.014 |
| AVEN (UniProt Q9NQS1) | -0.014 | 0.068 | 0.01 | 0.025 | -0.08 | -0.042 | -0.188 | 0.038 |  | 0.154 | -0.146 | -0.738 (active) | -0.009 | 0.092 | -0.161 |
| BCAR1 isoform 6 (UniProt P56945) | -0.021 | -0.015 | 0.001 | -0.068 | 0.018 | 0.021 | -0.006 | 0.016 | -0.009 | 0.008 | 0.056 | -0.032 | 0.002 | -0.004 | -0.083 |
| BNIP3 (UniProt Q12983) | 0.037 | -0.077 | 0.014 | -0.002 | -0.02 | -0.219 | 0.05 | 0.061 | -0.018 | -0.007 |  | 0.066 | -0.08 | -0.048 | -0.031 |
| CEBPZOS (UniProt A8MTT3) | 0.069 | -0.01 | 0.053 | 0.024 | 0.044 | 0.02 | -0.017 | -0.039 | -0.004 | -0.008 | -0.113 | 0.082 | -0.004 | -0.025 | -0.037 |
| C15orf39 (UniProt Q6ZRI6) | 0.074 | -0.006 | -0.059 | 0.019 | 0.034 | -0.017 | -0.015 | 0.053 |  | 0.184 |  | -0.513 (active) | 0.008 | -0.025 | -0.147 |
| CHD9 (UniProt Q3L8U1) | 0.209 | 0.125 | -0.124 | -0.279 | -0.109 | -0.029 | -0.017 | 0 |  | 0.032 | -0.018 | -0.111 | 0.075 | -0.012 |  |
| CDK5RAP1 (UniProt Q96SZ6) | -0.007 | 0.002 | 0.037 | 0.019 | 0.011 | 0.049 | -0.002 | -0.004 |  | -0.013 | 0.011 | 0.036 | -0.07 | 0.016 | 0.029 |
| CDK17 isoform 2 (UniProt Q00537) | 0.061 | 0.117 | -0.068 | 0.096 | 0.011 | -0.069 | -0.423 | -0.057 |  | 0.068 | 0.01 | 0.174 | 0.565 (active) | 0.103 | -0.162 |
| C18orf25 isoform 2 (UniProt Q96B23) | -0.026 | -0.115 | -0.025 | -0.291 | -0.056 |  | 0.076 |  | 0.01 | -0.071 | -0.014 | -0.034 | -0.067 |  | 0.038 |
| ATG13 isoform 2 (UniProt O75143) | -0.034 | 0.036 | 0.002 | 0.028 | -0.069 | -0.052 | -0.018 | 0.059 | 0 | -0.014 | 0.01 | 0.051 | -0.01 | 0.024 | -0.008 |
| CAMK2B (UniProt Q13554) | -0.026 | 0.399 (active) | -0.055 | 0.026 | 0.023 | -0.205 | -0.035 | 0.295 | 0.089 | -0.045 | 0.014 | -0.133 | -0.017 | 0.056 | -0.02 |
| CEP152 (UniProt O94986) | -0.058 | 0.108 | 0.012 | -0.014 | -0.017 | -0.413 (active) | 0.02 | 0.058 |  | 0.112 | 0.025 | -0.167 | 0.039 | 0.089 | -0.04 |
| CDC42BPA isoform 6 (UniProt Q5VT25) | -0.01 | 0.003 | 0.012 | 0.013 | 0.048 | 0.025 | 0 | 0.004 | -0.002 | 0.024 | -0.008 | -0.224 (active) | 0.018 | 0.001 | 0 |
| C1orf131 isoform 5 (UniProt Q8NDD1) | -0.106 | -0.059 | 0.048 | -0.135 | 0.034 | -0.103 | 0.073 | -0.025 | -0.035 | 0.002 | 0.059 | -0.445 (active) | -0.025 | 0.039 | -0.013 |
